MEKK2wt PB1 HTS: raises or lowers MEK5 binding to wildtype human MEKK2 PB1 domain; 290,000 compounds, 1.1% hits; bead flow cytometry, Alexa488-MEK5 binding to MEKK2 WT; actives lie on both sides; binding response (% of control), % at 10 µM; in the data active = binding response below about 67% or above about 130%
CHT block: inhibitors of human choline transporter CHT; CHT-expressing cells, membrane potential dye, choline response; stronger effect = lower value; B-score at 10 µM; 310,000 compounds, 0.86% hits;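 active = B-score over 3 SD under the library average, and starting fluorescence ratio not unusually high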;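 also: choline stimulus applied at its EC90 after an EC20 pre-addition; B-score computed on integrated fluorescence ratio after choline addition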
CHT allo act: human CHT allosteric activation; Q9GZV3; CHT-expressing cells, membrane potential dye, choline EC20; stronger effect = higher value; LV-AA mutant CHT in HEK293 cells; 310,000 compounds, 0.49% hits; AID 488977; B-score at 10 µM;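 active = initial fluorescence not abnormally high and integrated response B-score, plate-corrected, over 3 SD above library mean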
MEKK2mut PB1 HTS: signal of MEK5 binding to mutant human MEKK2 PB1 domain; AID 1530; percent response, % at 10 µM; 290,000 compounds, 0.35% hits; bead flow cytometry, Alexa488-MEK5 binding to MEKK2 mutant; in the data active = percent response above about 24%, passing the limit was not always enough
Mot1-301 SUMO: SUMOylation pathway inhibition by Mot1-301 growth rescue; S. cerevisiae Mot1-301 growth rescue, ATP luminescence, 38.5C; percent above DMSO median, 100 means doubled; growth rescue, % at 18.8 µM; 320,000 compounds, 1% hits; AID 2716;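 active = every valid replicate shows activation above 250% relative to neutral control wells; inactive = the rest, any valid replicate at or below 250%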;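 also: OY570 slx delta 5 strain wells were the positive control but not used for scaling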
MEKK3 PB1 HTS: raises or lowers MEK5 binding to the human MEKK3 PB1 domain | Q99759 | bead-based flow cytometry, Alexa488-MEK5 binding to MEKK3; actives lie on both sides; 0 = blocked by unlabeled MEK5, 100 = vehicle | binding response (% of control), % at 10 µM | 290,000 compounds, 1.4% hits | AID 1529;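 active = binding response more than 3 SD above or below the average of its plate-row segment, actives on both sides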;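 also: Alexa488 bead fluorescence after subtracting the streptavidin-only scavenger bead signal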
Target sequence (Q99759 whole entry, looked up, the tested form may be a part): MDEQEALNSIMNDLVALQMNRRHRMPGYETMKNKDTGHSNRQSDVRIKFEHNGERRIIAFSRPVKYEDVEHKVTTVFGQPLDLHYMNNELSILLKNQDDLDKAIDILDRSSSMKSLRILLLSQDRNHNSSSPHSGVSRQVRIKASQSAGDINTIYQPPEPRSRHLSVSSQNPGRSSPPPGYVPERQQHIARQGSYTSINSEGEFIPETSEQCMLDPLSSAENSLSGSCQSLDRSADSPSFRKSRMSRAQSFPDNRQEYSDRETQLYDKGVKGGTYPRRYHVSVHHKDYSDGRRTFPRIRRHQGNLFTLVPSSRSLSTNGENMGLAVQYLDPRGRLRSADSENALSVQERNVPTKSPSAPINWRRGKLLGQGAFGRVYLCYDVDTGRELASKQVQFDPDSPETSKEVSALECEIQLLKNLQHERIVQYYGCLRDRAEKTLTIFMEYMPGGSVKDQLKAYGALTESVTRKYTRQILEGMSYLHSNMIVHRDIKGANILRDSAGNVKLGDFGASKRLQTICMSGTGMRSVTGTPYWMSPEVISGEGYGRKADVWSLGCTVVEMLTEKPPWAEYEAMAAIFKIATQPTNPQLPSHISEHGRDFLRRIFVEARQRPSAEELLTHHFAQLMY
MEKK2wt confirm: raises or lowers MEK5 binding to wildtype human MEKK2, retest; shares compounds with MEKK3 PB1 HTS; 5,900 compounds, 2.4% hits; bead flow cytometry, Alexa488-MEK5 binding to MEKK2 WT; actives lie on both sides; AID 1892; binding response (% of control), % at 10 µM; in the data active = binding response below about 16% or above about 210%; inactive = in between
MEKK2mut confirm: signal of MEK5 binding to mutant human MEKK2, retest. bead flow cytometry, Alexa488-MEK5 binding to MEKK2 mutant. 5,900 compounds, 2% hits. shares compounds with MEKK3 PB1 HTS. AID 1893. percent response, % at 10 µM; in the data active = percent response mostly above about 71%, no sharp cut-off; inactive = mostly below about 38%;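 also: higher means compound restores mutant binding toward wildtype level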
MEKK3-MEK5 inh: confirmation of inhibitors of MEK5 binding to human MEKK3 | bead flow cytometry, Alexa488-MEK5 binding to MEKK3; stronger effect = lower value | shares compounds with MEKK3 PB1 HTS | binding response (% of control), % at 10 µM | 5,900 compounds, 1.8% hits;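 active = binding response below 72% of control, or above a set upper limit, though filed actives all read lower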;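 also: 100% = DMSO only wells and 0% = binding blocked by excess unlabeled MEK5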
* hit, by the source's call; [ ] = remark or other dose. The list is not random: actives were taken first. Their share in the collection is about 4.1%.

For CCCCNC(=O)c1cn(CC)c2ccc(S(=O)(=O)N3CCCC3)cc2c1=O the results were MEKK2wt PB1 HTS 97, CHT block inactive, CHT allo act inactive, MEKK2mut PB1 HTS -4, Mot1-301 SUMO -8 and MEKK3 PB1 HTS 99.
Screening Cc1ncc([N+](=O)[O-])n1Cc1ccc(F)cc1 returned MEKK2wt PB1 HTS 91, CHT block inactive, CHT allo act inactive, MEKK2mut PB1 HTS -3, Mot1-301 SUMO -15, MEKK3 PB1 HTS 70*[inhibitor], MEKK2wt confirm 98, MEKK2mut confirm -6 and MEKK3-MEK5 inh 98.
Screening CN(Cc1ccc(F)cc1)C(=O)c1cc(COc2ccc(-n3cncn3)cc2)on1 returned MEKK2wt PB1 HTS 102, CHT block inactive, CHT allo act inactive, MEKK2mut PB1 HTS 1, Mot1-301 SUMO 18 and MEKK3 PB1 HTS 101.
For CN(C)CCCN(C(=O)c1ccc(S(=O)(=O)N(C)C2CCCCC2)cc1)c1nc2ccc(F)cc2s1 the results were MEKK2wt PB1 HTS 163*, CHT block inactive, CHT allo act inactive, MEKK2mut PB1 HTS 28*, Mot1-301 SUMO 1, MEKK3 PB1 HTS 107, MEKK2wt confirm 160, MEKK2mut confirm 36 and MEKK3-MEK5 inh 104.
O=C1CN(C(=O)COC(=O)c2cc(S(=O)(=O)N3CCOCC3)ccc2Cl)c2ccccc2N1 was read as MEKK2wt PB1 HTS 94, CHT block inactive, CHT allo act inactive, MEKK2mut PB1 HTS -2, Mot1-301 SUMO 844 and MEKK3 PB1 HTS 98.
Screening O=C(CCSCc1ccccc1Cl)NC1CCCC1 returned MEKK2wt PB1 HTS 2.0*[inhibitor], CHT block inactive, CHT allo act inactive, MEKK2mut PB1 HTS -15, Mot1-301 SUMO 1, MEKK3 PB1 HTS 2.0*[inhibitor], MEKK2wt confirm 107, MEKK2mut confirm 3 and MEKK3-MEK5 inh 104.
`O=C(NCc1nnnn1-c1ccc(Cl)cc1)c1ccc(Br)o1` gave CHT block inactive, CHT allo act inactive and Mot1-301 SUMO -27.
`CCOC(=O)C1=C(C)NC(=O)/C1=C\N(C)C` gave MEKK2wt PB1 HTS 97, CHT block inactive, CHT allo act inactive, MEKK2mut PB1 HTS -2, Mot1-301 SUMO 12 and MEKK3 PB1 HTS 104.
`CC1(C)CC(=O)C2=C(C1)N(c1ncn[nH]1)C(N)=C(C#N)C2c1ccccc1` (centres undefined) gave MEKK2wt PB1 HTS 109, CHT block inactive, CHT allo act inactive, MEKK2mut PB1 HTS 0, Mot1-301 SUMO 4, MEKK3 PB1 HTS 137*, MEKK2wt confirm 111, MEKK2mut confirm 6 and MEKK3-MEK5 inh 109.
`CCCCNC(=S)N(CCN(CC)CC)Cc1cc2cc3c(cc2[nH]c1=O)OCCO3` gave MEKK2wt PB1 HTS 112, CHT block inactive, CHT allo act inactive, MEKK2mut PB1 HTS 11, Mot1-301 SUMO 2 and MEKK3 PB1 HTS 101.
`O=C(CCS(=O)(=O)c1cccs1)N1CCN(c2ccc(F)cc2)CC1` gave MEKK2wt PB1 HTS 118, CHT block inactive, CHT allo act inactive, MEKK2mut PB1 HTS 7, Mot1-301 SUMO -11, MEKK3 PB1 HTS 122*, MEKK2wt confirm 69, MEKK2mut confirm -21 and MEKK3-MEK5 inh 71*.
`CCOC(=O)CNC(=O)CN1CCC(c2nc3ccccc3[nH]2)CC1` gave MEKK2wt PB1 HTS 99, CHT block inactive, CHT allo act inactive, MEKK2mut PB1 HTS -5, Mot1-301 SUMO -18 and MEKK3 PB1 HTS 100.
`COc1cc(CNCCc2c[nH]c3ccccc23)ccc1OCc1ccccc1F` gave MEKK2wt PB1 HTS 244*, CHT block inactive, CHT allo act inactive, MEKK2mut PB1 HTS 60*, Mot1-301 SUMO 0, MEKK3 PB1 HTS 115, MEKK2wt confirm 170, MEKK2mut confirm 73* and MEKK3-MEK5 inh 108.
For Cc1ccc(NC(=O)c2cccc(-n3cnnn3)c2)cc1Cl the results were Mot1-301 SUMO -1.
Nc1cc(-c2ccc(Br)cc2)nn1S(=O)(=O)c1ccccc1 was read as MEKK2wt PB1 HTS 111, CHT block inactive, CHT allo act inactive, MEKK2mut PB1 HTS 10, Mot1-301 SUMO -6 and MEKK3 PB1 HTS 107.
Screening Cn1c(=O)c2c(ncn2CC(=O)OCC(=O)Nc2cc(Cl)ccc2Cl)n(C)c1=O returned MEKK2wt PB1 HTS 100, CHT block inactive, CHT allo act inactive, MEKK2mut PB1 HTS -1, Mot1-301 SUMO -12, MEKK3 PB1 HTS 139*, MEKK2wt confirm 107, MEKK2mut confirm 5 and MEKK3-MEK5 inh 101.
Screening N#Cc1ccccc1N1CCN(C(=O)c2ccc(NC(=O)c3ccc(Br)o3)cc2)CC1 returned CHT block inactive, CHT allo act inactive and Mot1-301 SUMO 6.
`CCc1ccc(NC(=O)C/C(C)=N/NC(=O)OCc2ccc(OC)cc2)cc1` gave MEKK2wt PB1 HTS 107, CHT block inactive, CHT allo act inactive, MEKK2mut PB1 HTS 1, Mot1-301 SUMO -9, MEKK3 PB1 HTS 136*, MEKK2wt confirm 101, MEKK2mut confirm 0 and MEKK3-MEK5 inh 100.
`Cc1cc(NC(=O)CN2C(=O)NC3(CCCCC3)C2=O)no1` gave MEKK2wt PB1 HTS 104, CHT block inactive, CHT allo act inactive, MEKK2mut PB1 HTS -1, Mot1-301 SUMO -4, MEKK3 PB1 HTS 135*, MEKK2wt confirm 101, MEKK2mut confirm 0 and MEKK3-MEK5 inh 104.
Screening Cc1ccc(C(=O)NC2CCC(C)CC2)o1 (centres undefined) returned CHT block inactive, CHT allo act inactive and Mot1-301 SUMO 17.
For Cc1ccc(NC(=S)N2CCN(Cc3ccccc3)CC2)cc1 the results were MEKK2wt PB1 HTS 93, CHT block inactive, CHT allo act inactive, MEKK2mut PB1 HTS -3, Mot1-301 SUMO -13 and MEKK3 PB1 HTS 99.
`COc1cc(C)ccc1OCCOCCOc1ccccc1[N+](=O)[O-]` gave MEKK2wt PB1 HTS 104, CHT block inactive, CHT allo act inactive, MEKK2mut PB1 HTS 3, Mot1-301 SUMO -12 and MEKK3 PB1 HTS 102.

Assay outcomes (PubChem)
